Tg IFNy HTS: blocks Toxoplasma gondii growth in the presence of IFN-gamma; Toxoplasma gondii growth in IFN-gamma-treated host cells; active compounds read low; activity change, negative = inhibition, % (no concentration beside the values); actives 3.8% (n = 69,000); AID 1259416; in the data active = activity change below about -70%, passing the limit was not always enough;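 note: host cells are HeLa cells infected with Toxoplasma gondii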
Active calls of the source: *; ! = not confirmed by another sample. The sample as a whole holds a higher share of hits than the screen did.

SMILES	Tg IFNy HTS
CN1CCN(c2ccc3ccc(C(=O)NCC(=O)N(C)C)cn23)CC1	-1
Cn1cc(C[C@H]2[C@@H](OCC3CC3)CCN2C(=O)c2ccoc2)cn1	-7
COc1ccc(CN2C(=O)CO[C@H]3CN(CC4CCOC4)C[C@@H]32)cc1 (stereo partly drawn)	120
CC(C)n1ccnc1CN1CCC(CNC(=O)c2ccsc2)C1 (stereo not drawn)	-1
Cc1ccsc1[C@@H]1CCN(C(=O)CCc2n[nH]c(C)c2C)C[C@H]1O	-4
O=C(c1ccn(-c2ccc3ccc(-c4cccc(F)c4)cn23)n1)N1CCCO1	14
CCCCNC(=O)CCC1N=C2c3ccccc3N=C(SCC#N)N2C1=O (stereo not drawn)	29
C[C@@H]1CN([C@@H](C)CO)C(=O)c2c(c3ccccc3n2C)-c2ccccc2CO[C@@H]1CN(C)C	-18
O=C(Cn1ncc2c(N3CCCC3)ncnc21)Nc1ccccc1C(F)(F)F	103
Cc1oc(-c2ccc(C(=O)NCc3cccs3)cc2)nc1CN1CCN(c2ccccc2)CC1	-57
COc1ccc2c(c1)CCC1C2CC[C@@]2(C)C1CC[C@@H]2O (stereo partly drawn)	-46
CCN1C[C@H](COC)[C@@]2(CCN(C(=O)CC3Cc4ccccc4C3)C2)C1	3
O=C(C1CCC1)N1CCCN(Cc2cccc(Cn3cccn3)c2)CC1	5
CCCCCOc1ccc(C(O)C(CN2CCCC2)c2ccccc2)cc1 (stereo not drawn)	-91*
CN=C(NC#N)Nc1ccc(C2=NNC(=O)CC2C)cc1 (stereo not drawn)	14
Cc1ccc(-n2ncc3c(-n4nc(C)cc4NC(=O)C4CCCC4)ncnc32)c(C)c1	-106*
COc1cccc(-n2c(=O)c(C(=O)Nc3ccc(F)c(C)c3)c(O)c3cccnc32)c1	28
O=C(Nc1ccc(Cl)cc1)Nc1ccccc1Sc1c(Cl)cncc1Cl	-97*
O=C(O)C1CN(C(=O)Cc2ccc(F)cc2)C1	6
Cn1ncc(Br)c1-c1cccc(N)c1	-5
COc1cccc(CNCC2CCNCC2)c1OCc1ccc(F)cc1	-52
CN(C)CC/C=C1\c2ccccc2Sc2ccc(Cl)cc21	-77*!
CN(C)CC1(O)CCCN(C(=O)c2cnc3ccccn3c2=O)C1 (stereo not drawn)	5
CC(C)CCCCC(=O)NC(CCN)C(=O)NC(C(=O)NC(CCN)C(=O)NC1CCNC(=O)C(C(C)O)NC(=O)C(CCN)NC(=O)C(CCN)NC(=O)[C@H](CC(C)C)NC(=O)[C@@H](CC(C)C)NC(=O)C(CCN)NC1=O)C(C)O (stereo partly drawn)	-68
Cc1ccc(NC(=O)N2CCC3(CC2)Nc2cc(F)ccc2-n2cccc23)cc1Cl	93
SMILES	Tg IFNy HTS
C[C@]12CC[C@@H]3c4ccc(OS(=O)(=O)O)cc4CC[C@H]3[C@@H]1CCC2=O	1
COc1ccc([C@H]2CC=CC[C@@H](C)Oc3ccccc3C(=O)N(C)[C@H](Cc3ccccc3)C(=O)N2)c(OC)c1 (mixture of isomers)	-79*
Cc1noc(CN(C)Cc2cc3cc4c(cc3[nH]c2=O)CCC4)n1	-5
CCOC(=O)c1cnc2oc3ccc(O)cc3c2c1-c1ccccc1	14
CC(=O)[C@H]1CC[C@H]2[C@@H]3CCC4=CC(=O)CC[C@]4(C)[C@H]3CC[C@]12C	-88*
CC(C)N1CCc2c(nc(C3CCN(C(=O)c4ccncc4)CC3)[nH]c2=O)C1	-11
CC(C)NC(=O)N1CCC(c2nnc3ccc(C(=O)Cc4ccccn4)cn23)C1 (stereo not drawn)	3
CCc1nc(-c2c(-c3ccccc3)ncn2CCCO)c(C)[nH]1	3
CS(=O)(=O)N1CC2C[C@]2(NC(=O)c2cccc(F)c2)C1 (stereo partly drawn)	-5
Cc1ccccc1-c1ccc2c(-c3ncc(C(=O)NCCN(C)C)s3)noc2c1	-54
COc1ccc(-n2c(C)c([N+](=O)[O-])c3ccc(O)cc32)cc1	-77*
O=C(Nc1ccc(F)cc1)Nc1ccc(-c2nc(-c3ccccc3)co2)cc1	2
Cc1cc(C)n(Cc2nc(-c3ccc(NC(=O)c4cccc(N(C)C)c4)cc3)oc2C)n1	-56
COc1ccc(Oc2cccc(F)c2CNC(=O)c2ccc(OC)cc2)cc1	-88*
Cc1csc(NC(=O)CN2C(=O)CCc3cc(S(=O)(=O)N4CCC(C)CC4)ccc32)n1	-93*

Assay outcomes (PubChem)
